Bioassay records: PubChem, several laboratories
BH1578 lux ind – inducers of Vibrio cholerae quorum light production without autoinducers; V. cholerae BH1578 lux reporter, luminescence, 6 h; activation, % at 18.7 µM; actives 0.16% (n = 350,000); AID 588436; in the data active means activation mostly above about 9.7%, no sharp cut-off
FBA Mtb inh – inhibits M. tuberculosis FBA enzyme | purified M. tuberculosis FBA, fluorescence read-out | P9WQA3 | actives 2.3% (n = 360,000) | inhibition, % at 1 µM; in the data active means inhibition above about 27%;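 further: 0% = vehicle and 100% = reference inhibitor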
Target sequence (P9WQA3 whole entry, looked up): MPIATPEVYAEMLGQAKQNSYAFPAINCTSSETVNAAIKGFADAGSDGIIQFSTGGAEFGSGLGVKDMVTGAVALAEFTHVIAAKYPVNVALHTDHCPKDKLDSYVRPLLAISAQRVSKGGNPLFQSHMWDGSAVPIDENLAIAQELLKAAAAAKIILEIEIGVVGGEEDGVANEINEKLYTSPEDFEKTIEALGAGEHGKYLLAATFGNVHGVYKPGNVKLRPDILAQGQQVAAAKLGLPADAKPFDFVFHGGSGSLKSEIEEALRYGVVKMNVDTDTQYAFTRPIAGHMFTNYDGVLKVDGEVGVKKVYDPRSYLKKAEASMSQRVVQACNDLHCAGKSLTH
GDH-TPI counter – inhibits GDH-TPI coupling enzymes, artifact for Mtb FBA screen; GDH-TPI coupled enzyme counterscreen, NADH absorbance; inhibition, % at 4.8 µM; actives 1.2% (n = 360,000);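 further: 0% = DMSO wells and 100% = wells lacking the enzyme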
CCHFV vOTU inh – blocks the CCHF virus ovarian tumor domain protease; CCHFV vOTU protease, Pep-AMC fluorescence; inhibition, % at 11.5 µM; actives 0.55% (n = 370,000); further: 0% = vehicle wells with enzyme and 100% = no enzyme wells
The depositor's hits bear a star; i = inactive; · = not tested or not shown; + = active, no number. This is a sample that favours compounds with a hit; in the whole collection about 3.9% have one here. Unless noted, no stated cut-off is given here; in the data, active means inhibition above about 30%; inactive means the rest.

SMILES	BH1578 lux ind	FBA Mtb inh	GDH-TPI counter	CCHFV vOTU inh
O=S1(=O)CC(N2CCCC2)CN1CCc1ccccc1 (centres undefined)	·	1.4	·	1.9
O=C(O)c1ccc(N/N=C/c2ccc(-c3ccccc3)cc2)cc1	i	6.7	26.2	8.8
CCS(=O)(=O)Nc1cccc(-c2nc3cccnc3s2)c1	-0.7	2.6	5.2	-6.8
Cc1cc(=O)oc2c(C)c(OCC(=O)NCC3CCC(C(=O)O)CC3)ccc12 (centres undefined)	-0.4	9.6	15.7	1.0
COC(=O)[C@@]1(C)[C@H]2C(=O)N(Cc3ccccc3)C(=O)[C@H]2[C@H]2CN=C(SCc3ccc(C#N)cc3)N21	-2.0	1.3	10.4	-3.7
C=CCn1c2ccccc2c(=O)c2cc(C#Cc3ccccn3)ccc21	-2.2	+	4.3	-95.8
COc1ccccc1CCN1CCCC(CN(C)C(=O)c2ccc3nc[nH]c3c2)C1 (centres undefined)	-0.9	-0.2	4.7	12.2
CCc1c(C)nc2ncnn2c1Nc1ccc(C(C)=O)cc1	i	2.2	39.5*	12.0
CCN(CC)CC(C)(C)C(=O)/C=C/c1ccc(/C=C/C(=O)C(C)(C)CN(CC)CC)cc1	i	-2.7	59.2*	-3.6
Oc1ccc(/C=N/NC(=S)Nc2cccnc2)cc1O	-0.2	-3.9	33.7*	15.5
Nc1ccc(C(=O)N/N=C\C=C\c2cccc([N+](=O)[O-])c2)cc1	0.9	-4.7	42.6*	20.8
COc1ccc(C2=Nn3c(nnc3-c3ccccc3F)SC2)cc1OC1CCCC1	-0.4	-2.9	28.1	19.5
CCOC(=O)N1CCC(N2CCN(c3cc(C)ccc3C)CC2)CC1	i	1.1	0.3	11.7
CC1CN(C(=O)COC(=O)c2cc(S(N)(=O)=O)c(Cl)cc2Cl)CC(C)O1 (centres undefined)	-0.1	0.4	-8.4	13.3
CN(CC(=O)N1CCCCC1)S(=O)(=O)c1cccc2cccnc12	-0.2	-0.2	8.2	0.1
O=C(CSc1nc2ccccc2c(=O)[nH]1)c1cccs1	·	-0.6	5.0	6.7
Cc1cc(-c2nc3cccnc3s2)ccc1NS(=O)(=O)c1ccc2c(c1)OCCO2	-0.3	+	30.6	-141.6
COc1ccc(-c2ccnc3nc(Sc4ncc(C(F)(F)F)cc4Cl)nn23)cc1	-2.0	+	13.7	-43.8
Cc1nc2cc[nH]n2c(=O)c1CCc1ccccc1	·	·	·	3.4
Cc1ccc(S(=O)(=O)NCc2ccc(/C=C(/C#N)C(=O)NCc3ccccc3)o2)cc1	-0.2	-3.3	6.9	-1.6
Cc1cccc(Cn2c(N3CCCCC3C)nc3c2c(=O)[nH]c(=O)n3C)c1 (centres undefined)	-0.3	0.2	4.3	29.8*
COc1ccccc1N(C(=O)c1snc(C(N)=O)c1N)C(C(=O)NCc1ccccc1)c1ccc(O)cc1 (centres undefined)	-0.7	18.4	2.2	-24.1
COc1ccc(/C=C(/NC(=O)/C=C/c2ccccc2)C(=O)NCCCCCC(=O)O)cc1	0.5	1.5	32.5*	0.6
N#Cc1nc(-c2ccccc2F)oc1NCCc1ccccn1	-1.3	15.3	19.8	-1.9
CCOc1ccc(-n2c(SCC(N)=O)nc3sc4c(c3c2=O)CCN(C)C4)cc1	0.6	3.6	32.0*	9.2
SMILES	BH1578 lux ind	FBA Mtb inh	GDH-TPI counter	CCHFV vOTU inh
N#Cc1ccc(C(=O)N/N=C/c2cn(CC(=O)O)c3ccccc23)c(F)c1	-3.3	-5.6	35.7*	18.4
C/C(=N/NC(N)=S)c1cc2ccc(O)cc2oc1=O	0.4	128.9*	-3.8	-226.5
Clc1cncc(Cl)c1N/N=C/c1ccncc1	-0.2	-1.2	36.3*	29.2
O=C1CCC(=O)N1c1nc2n(n1)C(c1ccccc1)C=C(c1ccc(Br)cc1)N2 (centres undefined)	-0.3	0.7	26.0	-2.2
Cc1csc2ncc(C(=O)N3c4ccccc4CC3C)c(=O)n12 (centres undefined)	-0.2	4.6	41.6*	20.4
Nc1n[nH]c(N)c1N=Nc1ccccc1F	-0.8	1.0	38.0*	2.6
COc1cc(/C=N/NC(=O)c2ccncc2)c([N+](=O)[O-])cc1OC	i	-2.9	10.3	9.2
CS(=O)(=O)c1ccc2sc(NC(=O)c3cc4ccccc4o3)nc2c1	-0.5	5.1	72.5*	-12.1
COc1ccc(-c2cc(C(F)(F)F)nc(SCC(=O)NCc3ccco3)n2)cc1OC	-2.4	5.0	30.7*	16.8
Cc1ccc(CN2CC(C(=O)Nc3cccc(C)n3)CC2=O)cc1 (centres undefined)	-2.1	-0.4	-0.7	-0.4
Cc1noc(NS(=O)(=O)c2ccc(N/C=C/C(=O)c3cccnc3)cc2)c1C	1.7	-0.2	33.9*	3.5
CCOC(=O)Cn1cc(/C=N/NC(=O)c2ccc(C#N)cc2F)c2ccccc21	2.8	-0.8	33.8*	0.1
Cc1ccc(-c2cc(C(=O)n3cnc4ccccc43)c3ccccc3n2)cc1C	0.5	50.5*	7.9	-18.8
CCOC(=O)c1cc(-c2cccs2)nn1CCC#N	i	-1.2	8.1	10.5
